Experimental data from PubChem BioAssay AID1159580 (chemical genetic matrix, 2015).
“And” between values parts separate entries of the source, which are not always exact repeats. Identical values can stand only once. The whole screen tested about 5,500 compounds, of which about 2,000 (36%) were called active. Another 18% or so got no clear call; they are omitted. Cut-off read from the data, not from the text of the source: active = normalized growth mostly below about 0.91 (no sharp cut-off); inconclusive = no clear call, values can overlap the other calls; inactive = mostly above about 0.92. Some of the results follow.

Test: chemical genetic growth profiling, strain panel (AID 1159580);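 note: tested at 20 µM; growth read once vehicle control cultures reached saturation at 30 °C; 1 = growth at the plate median or of vehicle wells; lower values mean less growth of the strain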
Conditions: S. cerevisiae deletion strains, growth OD

Measured: normalized growth

CC1=CC2C(C(C)C)CCC(C)(O)C2CC1 (configuration not stated)
active: locus YDR137W, strain rgp1, active compounds read low 0.771 | locus YDR392W, strain spt3, active compounds read low 0.59
inactive: locus YAL013W, strain DEP1, active compounds read low 1 | locus YAL021C, strain ccr4, active compounds read low 0.981 | locus YAL026C, strain drs2, active compounds read low 1.01 | locus YAL030W, strain snc1, active compounds read low 0.989 | locus YBL061C, strain skt5, active compounds read low 0.991 | locus YBR009C, strain hhf1, active compounds read low 0.97 | locus YBR021W, strain FUR4, active compounds read low 0.999 | locus YBR023C, strain chs3, active compounds read low 0.945 | locus YBR171W, strain sec66, active compounds read low 0.974 | locus YBR229C, strain ROT2, active compounds read low 0.949 | locus YBR231C, strain swc5, active compounds read low 1.02 | locus YBR279W, strain paf1, active compounds read low 0.988 | locus YCL011C, strain gbp2, active compounds read low 0.998 | locus YCL016C, strain dcc1, active compounds read low 0.972 | locus YCL029C, strain bik1, active compounds read low 0.953 | locus YCL061C, strain MRC1, active compounds read low 1.01 | locus YCL069W, strain vba3, active compounds read low 0.981 | locus YCR088W, strain abp1, active compounds read low 0.996 | locus YDL005C, strain med2, active compounds read low 0.998 | locus YDL035C, strain GPR1, active compounds read low 0.963 | locus YDL040C, strain nat1, active compounds read low 0.987 | locus YDL074C, strain BRE1, active compounds read low 0.97 | locus YDL101C, strain DUN1, active compounds read low 0.977 | locus YDL134C, strain PPH21, active compounds read low 1.01 | locus YDL185W, strain tfp1, active compounds read low 0.972 | locus YDL192W, strain arf1, active compounds read low 0.934 | locus YDR001C, strain nth1, active compounds read low 0.992 | locus YDR069C, strain doa4, active compounds read low 1.01 | locus YDR101C, strain arx1, active compounds read low 0.969 | locus YDR159W, strain sac3, active compounds read low 0.915 | locus YDR162C, strain NBP2, active compounds read low 0.956 | locus YDR195W, strain ref2 1.03 | locus YDR297W, strain sur2, active compounds read low 0.979 | locus YDR318W, strain mcm21, active compounds read low 0.959 | locus YDR334W, strain swr1, active compounds read low 1.03 | locus YDR335W, strain msn5, active compounds read low 0.977 | locus YDR388W, active compounds read low 0.985 | locus YDR502C, strain sam2, active compounds read low 1.02 | locus YEL003W, strain gim4, active compounds read low 1 | locus YEL037C, strain rad23, active compounds read low 0.997 | locus YEL061C, strain CIN8 (second series), active compounds read low 1 | locus YEL061C, strain CIN8, active compounds read low 0.974 | locus YER015W, strain faa2, active compounds read low 0.991 | locus YER016W, strain bim1, active compounds read low 0.998 | locus YER110C, active compounds read low 0.966 | locus YER111C, strain swi4, active compounds read low 0.995 | locus YER155C, strain BEM2 (second series), active compounds read low 0.875 | locus YER155C, strain BEM2, active compounds read low 0.992 | locus YER167W, strain BCK2, active compounds read low 0.977 | locus YFR010W, strain ubp6, active compounds read low 1.1 | locus YGL078C, strain dbp3, active compounds read low 1.02 | locus YGL086W, strain mad1, active compounds read low 0.978 | locus YGL167C, strain pmr1, active compounds read low 0.98 | locus YGL173C, strain kem1, active compounds read low 0.994 | locus YGL227W, strain vid30, active compounds read low 0.991 | locus YGL240W, strain doc1, active compounds read low 0.959 | locus YGL248W, strain PDE1, active compounds read low 1.02 | locus YGL253W, strain hxk2, active compounds read low 0.998 | locus YGR078C, strain PAC10, active compounds read low 0.981 | locus YGR135W, strain pre9, active compounds read low 1.08 | locus YGR229C, strain SMI1, active compounds read low 0.969 | locus YGR252W, strain gcn5, active compounds read low 1.06 | locus YHR013C, strain ard1, active compounds read low 1.08 | locus YHR027C, strain rpn1, active compounds read low 1.01 | locus YHR030C, strain SLT2, active compounds read low 1 and 0.93 | locus YHR079C, strain IRE1 (second series), active compounds read low 0.987 | locus YHR079C, strain IRE1, active compounds read low 0.918 | locus YHR094C, strain hxt1, active compounds read low 0.983 | locus YHR129C, strain ARP1, active compounds read low 0.993 | locus YHR142W, strain chs7, active compounds read low 0.916 | locus YHR200W, strain rpn10, active compounds read low 1 | locus YIL066C, strain RNR3, active compounds read low 0.968 | locus YIL073C, strain SPO22, active compounds read low 1.04 | locus YIL125W, strain kgd1, active compounds read low 0.961 | locus YIR030C, strain dcg1, active compounds read low 0.981 | locus YJL092W, strain hpr5, active compounds read low 0.996 | locus YJL095W, strain BCK1 (second series), active compounds read low 0.995 | locus YJL095W, strain BCK1, active compounds read low 1.05 and 0.947 | locus YJL115W, strain asf1, active compounds read low 1 | locus YJL129C, strain trk1, active compounds read low 1.01 | locus YJL134W, strain LCB3, active compounds read low 0.979 | locus YJL154C, strain vps35, active compounds read low 0.998 | locus YJL164C, strain tpk1, active compounds read low 0.942 | locus YJL166W, strain qcr8, active compounds read low 0.979 | locus YJL168C, strain set2, active compounds read low 0.992
